# Among all 120,000 compounds or so, about 5,300 (4.4%) were called active. Where a call stands in place of a potency, no number is given. Not shown: some 22% with an inconclusive outcome. The call rests on the fitted dose curve; in most records, active means well fitted inhibition curve with a large enough effect; inconclusive means small, poorly fitted or top-dose-only effect; inactive means no such curve, though single readings can be large or run the other way. This excerpt belongs to a sample that is enriched for actives.
# Experiment: qHTS Primary assay for Inhibitors of Plasmodium falciparum Dd2 growth in vitro; further: nearly all actives have a fitted effect of over 65% in size
# Settings: P. falciparum Dd2 growth, SYBR Green, 72 h; series mostly up to 28.9 µM
# Method in brief: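 Readout: SYBR Green fluorescence, 485 nm excitation, 535 nm emission, after ~16 h lysis at 37C. Before that, Dd2-infected red cells (2.5% hematocrit) grew 72 h with compound, 29 uM top final concentration.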
# Potency means the concentration at half of the fitted maximal effect.
Structure (SMILES),Potency,outcome
Cc1cc(C)cc(C(=O)Nc2ccc3c(N4CCCC4)ncnc3c2)c1,708 nM (active),
O=C(NC[C@H]1C[C@@H]2CCN1C[C@@H]2CN1CCN(c2ncccn2)CC1)c1ccc(C(F)(F)F)cc1,inactive,
Cc1ccc(CN2C[C@H]3CN(C(=O)c4ccc5c(c4)OCO5)CCN3C2=O)cc1,inactive,
O=C(Nc1ccc2ncnc(N3CCCCC3)c2c1)c1ccc2c(c1)OCO2,inactive,
COc1cc(-c2ccnc3nc(C4CC4)nn23)cc(OC)c1OC,inactive,
CCC(CC)NC(=O)c1ccc(-c2nnc3ccc(NC(=O)C4CCC4)cn23)cc1,2510 nM (active),
COc1ccc(CCNC(=O)c2ccc3c(c2)sc2nc(-c4ccc(C)cc4)cn23)cc1OC,inactive,
CCOc1ccc(CCNC(=O)c2ccc3c(c2)sc2nc(-c4ccc(F)cc4)cn23)cc1OCC,5620 nM (active),
CCc1ccc(Sc2cc(C(=O)NCCCOC(C)C)c3ccccc3n2)cc1,inactive,
CN1CCc2c([nH]c3ccccc23)C12CCN(C(=O)c1nccc3ccccc13)CC2,inactive,
COc1ccc(CN2CCC3(COc4ccccc4C(=O)N3)C2)cc1 (stereo not drawn),inactive,
CCC(CC)c1cc([C@H]2CN3CC[C@H]2C[C@@H]3CNC(=O)NCc2ccccc2)nc(-c2ccncc2)n1,631 nM (active),
CC(C)c1ccc2oc(-c3cc(NC(=O)c4cccs4)ccc3Cl)nc2c1,inactive,
O=C(Nc1ccc(C2(C(=O)N3CCCCCC3)CCC2)cc1)C1CC1,inactive,
CN(CCCn1cccn1)C(=O)C1CCN(C(=O)C2CCCC2)CC1,inactive,
CCn1c2c(c(=O)n1Cc1ccccc1)CCN(C(=O)Cc1ccc3c(c1)OCO3)C2,inactive,
Cc1ccc(C2CC(=O)Nc3c2c(C2CC2)nn3C)c(C)c1F (stereo not drawn),inactive,
COc1ccc(CCNC(=O)c2c3c(nc4ccccc24)C(=O)N(C2CCCCC2)C3)cc1OC,inactive,
O=C(c1ccsc1)N1CCCn2cc(-c3ccc4c(c3)OCO4)nc21,inactive,
CCN(CC)c1ccc(NC(=O)CN2CCN(CC(=O)Nc3ccc(Cl)cc3)CC2)cc1,8910 nM (active),
O=C(Nc1ccc2ncnc(N3CCCCC3)c2c1)c1cccc(Cl)c1,inactive,

Structure (SMILES),Potency,outcome
COc1ccc(C(=O)N2CCC(Oc3ncccc3C(=O)N(C)C)C2)c(OC)c1 (stereo not drawn),inactive,
O=C(Cc1cccc(Cl)c1)NCc1nnc2ccc(-c3ccccc3)nn12,inactive,
COc1cccc(N2C(=O)NC(=NC3CCCCC3)C23CCN(CC2CC2)CC3)c1,inactive,
Cc1cc(CN(C)C(=O)C2C3C(=O)N(Cc4ccc(C)c(C)c4)C[C@@]34C=C[C@@H]2O4)no1 (stereo partly drawn),inactive,
COc1ccc(-c2cc(N3CCCC(NC(=O)c4cc(F)ccc4Cl)C3)n[nH]2)cc1 (stereo not drawn),8910 nM (active),
Cc1ccc(CN2CCc3nc(C)nc(-c4ccc(O)cc4)c3C2)cc1,inactive,
CC(C)c1nc(C2Cc3ccccc3N2S(=O)(=O)c2cn(C)cn2)no1 (stereo not drawn),inactive,
c1ccc2c(c1)CNC1(CCN(Cc3cccc4ccccc34)CC1)CO2,2000 nM (active),
O=C(Cc1ccccc1)N1[C@H]2CC[C@@H]1c1cnc(-c3ccc(F)cc3)nc1C2,inactive,
COc1cc(C(=O)Nc2ccc(OCc3cc(=O)n4cc(C)sc4n3)cc2)cc(OC)c1OC,inactive,
CCOC(=O)c1ccc(NC(=O)CCS(=O)(=O)c2ccc(C)cc2)cc1,inactive,
COc1cc2nc(SCC(=O)Nc3ccccc3F)n3nc(-c4ccccc4)nc3c2cc1OC,inactive,
COC1C(=O)N(CC2CC2)C12CCN(C(=O)NC1CCCCC1)CC2 (stereo not drawn),inactive,
CNC(=O)[C@@H]1CN(C(=O)c2ccc3ccccc3n2)C[C@H]1COC,inactive,
CSc1oc(-c2cccs2)nc1S(=O)(=O)c1ccc(Br)cc1,inactive,
Cc1nn(CC(=O)NCC2CCCO2)c(=O)c2nc(C(C)C)sc12 (stereo not drawn),inactive,
COCCn1ncc(N2CCC(NC(=O)C3CCC3)CC2)cc1=O,inactive,
Cc1ccc(CSc2oc(-c3cccs3)nc2S(=O)(=O)c2ccc(C)cc2)cc1,inactive,
CCN(CC)C(=O)C(NC(=O)c1ccc(OC)cc1)C1CCN(C(=O)c2ccc(F)cc2)CC1 (stereo not drawn),inactive,
O=C(NCc1cccnc1)C1CCN(c2nc(-c3ccccc3)nc3c2CCC3)CC1,inactive,
Cc1ccc(NC(=O)CN2c3ccccc3S(=O)(=O)c3ccccc32)cc1F,inactive,

Structure (SMILES),Potency,outcome
C=C[C@H]1CN2CC[C@H]1C[C@@H]2CNCc1ccc(C(F)(F)F)cc1,2240 nM (active),
CCOC(=O)c1[nH]ncc1C1CC(=O)Nc2c1cnn2Cc1cccnc1 (stereo not drawn),inactive,
COc1ccc(Cl)cc1NC(=O)CSc1nc2ccccc2c2nc(-c3ccccc3)nn12,inactive,
COC[C@@H]1CN(Cc2cnn(C)c2C)C[C@H]1c1nc(C2CC2)no1,inactive,
COc1ccc(-c2cc(N3CCC(NC(=O)c4cccc(C)c4)CC3)n[nH]2)cc1,inactive,
CCOc1ccc(C(=O)N2CCC3(CC2)c2nccn2-c2ccccc2CN3C)cc1,,inactive [at 5.79 µM]
COc1ccc(-c2onc(C)c2C(=O)NCc2ccc3c(c2)OCO3)cc1,inactive,
O=C(CC1=C2CCCCC2NC1=O)Nc1ccccc1F (stereo not drawn),inactive,
CCOc1ccc(NC(=O)CN2CCN(CC(=O)Nc3ccc(OC)cc3)CC2)cc1,inactive,
Oc1ccccc1CNC1(Cc2cc(CN3CCOCC3)on2)COC1,inactive,
Cc1nn(-c2cccc(Br)c2)c(C)c1[C@@H]1C=C[C@@H](NC(=O)CC2(CC(=O)O)CCCC2)C1,inactive,
Cc1ccc(C(=O)Nc2ccc3c(N4CCCCC4)ncnc3c2)s1,5010 nM (active),
CCCn1c2ccccc2c2cnn(CC(=O)NCCCOC(C)C)c(=O)c21,inactive,
COc1ccc(-c2cn3c(C)c(C(=O)Nc4cc(C)cc(C)c4)sc3n2)cc1,inactive,
Cc1ccc(C(=O)N2CCC(CCC(=O)N3CCc4ccccc4C3)CC2)cc1,inactive,
CCOC(=O)c1ccccc1NC(=O)c1sc2nc(-c3ccc(F)cc3)cn2c1C,inactive,
COc1ccc(-c2cc(N3CCC(NC(=O)c4ccoc4)CC3)n[nH]2)cc1,794 nM (active),
COc1ccccc1-c1cc(C(F)(F)F)nc(S(=O)(=O)CCCC(=O)Nc2cc(C)ccc2O)n1,inactive,
CC(C)CCN(C(=O)Nc1ccc(Cl)c(Cl)c1)C(C)c1cccs1 (stereo not drawn),10000 nM (active),
Cc1ccc2cc(CCC(=O)O)c(=O)[nH]c2c1,inactive,
Cc1ccc(CN2COc3cc(C)c4c(oc(=O)c5ccccc54)c3C2)cc1,1120 nM (active),
